Holding throughout (assay): PBM binding z-score (relative to random genomic background probes); higher = stronger binding; sequences stand for … in GC…GCGATTGACAGCGTAGAATGAAGG
Experiment [1] concerns FXR:RXRa (NR concentration 270 nM, RXRa partner concentration 90 nM). An outline of the steps: (§1)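 Antibodies against each partner of ligand-free nuclear receptor dimers (one per run) detected binding on custom Agilent 4×180K protein-binding microarrays after 1 h incubation. The double-stranded probes had 34-nt variable regions carrying direct-repeat seeds, single-nucleotide variants, half-site ablations and random human genomic background sequences. Binding z-scores, from regression-normalized fluorescence, use the random background probes as reference.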

The subject of experiment [2] is LXRa:RXRa (NR concentration 270 nM, RXRa partner concentration 90 nM). An outline of the steps:
as §1

The subject of experiment [3] is LXRa homodimer (NR concentration 270 nM). An outline of the steps:
as §1

In experiment [4] the test system is LXRb:RXRa (NR concentration 270 nM, RXRa partner concentration 90 nM). An outline of the steps:
as §1

The test system of experiment [5] is LXRb homodimer (NR concentration 270 nM). An outline of the steps:
as §1

Experiment [6] relates to PPARa:RXRa (NR concentration 270 nM, RXRa partner concentration 90 nM). The method, boiled down:
as §1

The subject of experiment [7] is PPARg:RXRa (NR concentration 180 nM, RXRa partner concentration 90 nM). The method, boiled down: as §1
Experiment [8] relates to PPARg:RXRa 270nM:90nM, anti-RXR (NR concentration 270 nM, RXRa partner concentration 90 nM). An outline of the steps: as §1
Experiment [9] concerns PPARg:RXRa 30nM:10nM, anti-RXR (NR concentration 30 nM, RXRa partner concentration 10 nM). An outline of the steps: as §1
Experiment [10] relates to PPARg:RXRa 90nM:30nM, anti-RXR (NR concentration 90 nM, RXRa partner concentration 30 nM). An outline of the steps:
as §1

Experiment [11] concerns PPARg:RXRa DBDmut IVT, anti-RXR (DBD mutation: RXRa K156A/R161A, NR concentration 270 nM, RXRa partner concentration 90 nM). The method, boiled down: as §1
The test system of experiment [12] is PPARg:RXRa IVT, anti-PPARg (NR concentration 270 nM, RXRa partner concentration 90 nM). An outline of the steps: as §1
Experiment [13] concerns PPARg DBDmut:RXRa IVT, anti-PPARg (DBD mutation: PPARg1 K132A/R137A, NR concentration 270 nM, RXRa partner concentration 90 nM). The method, boiled down:
as §1

Experiment [14] concerns PPARg DBDmut IVT, anti-PPARg (DBD mutation: PPARg1 K132A/R137A, NR concentration 270 nM). An outline of the steps: as §1
The test system of experiment [15] is PPARg homodimer (NR concentration 180 nM). The method, boiled down:
as §1

Experiment [16] relates to PXR:RXRa (NR concentration 270 nM, RXRa partner concentration 90 nM). An outline of the steps:
as §1

Experiment [17] has as its system PXR homodimer (NR concentration 270 nM). The method, boiled down: as §1
Experiment [18] deals with RARa:RXR (NR concentration 270 nM, RXRa partner concentration 90 nM). An outline of the steps:
as §1

The subject of experiment [19] is RARa homodimer (NR concentration 270 nM). An outline of the steps:
as §1

Experiment [20] deals with RARb:RXRa (NR concentration 270 nM, RXRa partner concentration 90 nM). The method, boiled down: as §1

Here are results for six sequences from the supplement of paper PMC6555819.

For CCTTACGGGTCACTGACAGGTTATAGCTTTTGGA, the PBM binding z-score is 4.62 in experiment [1]; 4.13 in [2]; 0.331 in experiment [3]; 3.35 in experiment [4]; -0.0774 in [5]; 4.88 in [6]. The PBM binding z-score in [7] came out at 3.89; in experiment [8], 4.21; in [9] it was 1.73; in experiment [10], 3.06; in experiment [11] it was 3.62; in experiment [12], 3.94. The PBM binding z-score is -0.188 in experiment [13]; -0.142 in [14]; 1.82 in experiment [15]; 3.38 in experiment [16]; -0.201 in experiment [17]; 4.13 in experiment [18]. The values for the PBM binding z-score in experiment [19] and in experiment [20] were 0.634 and 3.74, respectively.

Take CCTATTAGTTGACCATGAGGGCAACCGAAGCTCG: the PBM binding z-score in [1] stood at 1.01; in [2] it was 0.684; in experiment [3], 0.747; in [4], 0.619; in experiment [5], 0.6; in experiment [6], 0.652. The PBM binding z-score in [7] is 0.438; in experiment [8], 0.373; in [9], -0.175; in [10], 0.282; in [11], 0.64; in experiment [12], 0.77. The PBM binding z-score stood at 0.542 in experiment [13]; 0.384 in [14]; 1.98 in [15]; 1.48 in experiment [16]; 1.48 in [17]; 1.37 in [18]. The results for the PBM binding z-score in experiment [19] and in experiment [20] were 1.39 and 1.52, respectively.

Consider GCTGCTAGGTCAGGTCGGTCAGCTAACGGGTACG, for which the PBM binding z-score is 1.34 in [1]; 1.02 in experiment [2]; 0.025 in [3]; 0.546 in [4]; -0.437 in experiment [5]; 1.77 in [6]. Also, the PBM binding z-score in experiment [7] was 0.669; in [8] it was 1.4; in experiment [9], -0.193; in experiment [10] it was 0.397; in experiment [11] it was 2.59; in experiment [12] it was 2.88. Further, the PBM binding z-score in [13] is -0.904; in [14] it was -0.563; in experiment [15], 0.777; in experiment [16], 0.726; in [17], -0.37; in experiment [18], 1.37. For the same sequence, the PBM binding z-score in [19] was -0.616; in experiment [20] it was 3.88.

As for TCATATAGGTAAAAGGTTAAAGTCGGTGTGGTAA, the PBM binding z-score in experiment [1] worked out at 3.06; in experiment [2], 3.43; in experiment [3], 1.29; in [4], 3.39; in [5], 0.553; in experiment [6] it was 5.77. The PBM binding z-score turned out to be 10.2 in experiment [7]; 8.8 in [8]; 9.29 in experiment [9]; 9.7 in [10]; 4.98 in [11]; 5.34 in [12]. Further, the PBM binding z-score is 1.14 in experiment [13]; 1.22 in experiment [14]; 2.21 in experiment [15]; 3.01 in experiment [16]; 1.15 in experiment [17]; 4.32 in experiment [18]. Further, the results for the PBM binding z-score in [19] and in experiment [20] were 2.65 and 2.64, respectively.

For ATCGCTAGGTAAAGTTCAGTGAAAGATCGATAGA, the PBM binding z-score in [1] is 0.349; in [2] it was 1.22; in experiment [3] it was 0.609; in experiment [4], 0.692; in [5] it was -0.361; in [6], 1.81. For the same sequence, the PBM binding z-score in experiment [7] is 1.85; in experiment [8] it was 3.26; in [9], 1.49; in experiment [10] it was 2.75; in [11], -0.192; in [12], 0.414. The PBM binding z-score was -0.0288 in [13]; -0.241 in [14]; 0.606 in experiment [15]; 1.42 in experiment [16]; 1.26 in [17]; 0.812 in [18]. In addition, the PBM binding z-score was -0.216 in experiment [19] and 2.37 in [20].

For the sequence AGTCAAAGTTCAGGACGAGGTAACGGAAAGCACG, the PBM binding z-score in [1] was determined as 3.52; in experiment [2] it was 3.93; in experiment [3] it was 0.925; in experiment [4], 1.77; in experiment [5] it was 0.134; in [6] it was 3.46. The PBM binding z-score was 4.45 in experiment [7]; 4.88 in [8]; 1.83 in experiment [9]; 3.87 in [10]; -0.203 in experiment [11]; 2.06 in [12]. The PBM binding z-score in experiment [13] came to 0.787; in experiment [14], 0.337; in [15], 2.37; in experiment [16] it was 2.66; in [17], 1.31; in experiment [18], 2.62. The PBM binding z-score in experiment [19] amounted to 0.344; in [20] it was 4.22.
